Our source for the growth values is PubChem BioAssay (NCI).

The structures appear in SMILES notation. About 83,000 compounds went through this panel and 20% of them were active in at least one assay; those are over-represented in the sample as a whole.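 The endpoint reported here, percent growth, reads 100 for growth as untreated, 0 for no net growth and -100 for all cells dead.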 A number with no mark means an inactive call. Active and inactive are the calls of the source. How the source made its calls: active means growth percent below 10; inactive means the rest.

One experiment relates to SF-539 CNS. Nature of the experiment: NCI-60 one-dose screen, 48 h (100 = growth as untreated, 0 = no growth, -100 = all killed). The note with it: 10 µM unless noted.
Turning to `O=C(CCCCC(=O)N/N=C\c1ccccc1O)N/N=C\c1ccccc1O`, the growth is 19%.

Regarding `COc1cc(-c2nc(C(=O)NCC(=O)NO)nn2-c2ccc(Cl)cc2)cc(OC)c1OC`, the growth was 96.7%.

Turning to `O=c1ccccc(-c2ccc(Br)cc2)c1O`, the growth is -0.947% (active).

As for `Cc1cc2nc(NC(=O)CN3CCN(CCN4C(=O)c5cccc6cccc(c56)C4=O)CC3)sc2cc1C`, the growth was 80.9%.

On to `COc1cc(C(=O)/C=C/c2cccnc2Nc2ccc(Cl)cc2)cc(OC)c1OC`, for which the growth was -80.2% (active).

On to `COc1ccc(-c2nnc(SCC(=O)c3ccc(Cl)cc3)o2)cc1`, for which the growth is 95.6%.

Regarding `COc1cc(/C=C/C(=O)Nc2cccnc2Nc2ccc(F)cc2)cc(OC)c1OC`, the growth was 95.2%.

Take `O=C1/C(=C/c2ccccc2O)N=C2SCCCN12`: the growth is 95.4%.

Turning to `CC(C)(CCCN=C(N)Nc1ccc(Cl)cc1)c1ccc(F)cc1`, the growth is 76.1%.

`CCCCC[C@H]1C/C=C2/C(=O)C=C[C@@H]2C/C=C\CCCC(=O)O1`: the growth was -71.4% (active).

For `COc1ccc2c(c1)C(=O)/C(=C/c1ccccn1)CC2`, the growth was 72%.

Regarding `C=C1C(=O)O[C@H]2[C@H]1CC/C(COC(=O)NCCc1ccc(OC)c(OC)c1)=C\CC[C@@]1(C)O[C@@H]21`, the growth is 47.2%.

Regarding `COc1cc(-c2nn(-c3ccc(Br)cc3)cc2C(=O)O)ccc1O`, the growth is 128%.

`CCCCCC(=O)Oc1ccc(/C(=C(\C)c2ccc(OC)cc2)c2ccc(OCCN3CCCCC3)cc2)cc1`: the growth is 40.8%.

Regarding `COC(=O)[C@@H]1CCCN1C(=O)[C@@H]1CCCN1C(=O)[C@H](Cc1ccccc1)NC(=S)Nc1cc(C(F)(F)F)cc(C(F)(F)F)c1`, the growth was 94%.

As to `CCOc1ccc(C(C)=O)cc1NC(=O)c1cccc(-c2nnn(CC)n2)c1`, the growth was -16.7% (active).

On to `O=[N+]([O-])c1ccccc1/C=N\NC(=S)N/N=C/c1ccccc1[N+](=O)[O-]`, for which the growth is 56.3%.

As for `O=[N+]([O-])c1ccc2c(c1)Cc1cc(F)ccc1-2`, the growth is 109%.

On to `CC(=O)OC[C@H]1O[C@H](OC(C)=O)[C@H](NC(=O)/C=C/CCl)[C@@H](OC(C)=O)[C@@H]1OC(C)=O`, for which the growth is 65.6%.

Consider `CCC#CC[C@H](O)C/C=C1/C(=O)C=C[C@@H]1C/C=C\CCCC(=O)OC`, for which the growth was -5.91% (active).

Regarding `CC/C=C\C[C@H](O)C/C=C1/C(=O)C=C[C@@]1(C)C/C=C\CCCC(=O)OC`, the growth is 93.6%.

Regarding `CC[N+](CC)=c1sc2c(s1)C(c1ccc(Cl)cc1)Oc1ccc(Cl)cc1-2` (stereo not drawn), the growth is -22.1% (active).

In the case of `COc1cccc(-c2nc(SCC(=O)Nc3ccc(C(=O)/C=C/c4ccc(OC)c(OC)c4)cc3)[nH]c(=O)c2C#N)c1`, the growth is 86.2%.

As for `COc1ccc(CN2c3ccccc3Oc3ccccc32)cc1O`, the growth was 16.3%.

Regarding `C=C1C(=O)O[C@H]2[C@H]1CC/C(C=Nc1ccc(C(F)(F)F)cc1N)=C\CC[C@@]1(C)O[C@@H]21`, the growth is -7.2% (active).

With `COc1ccc2c(c1)C(=O)/C(=C/c1cccnc1)CC2`, the growth was 90.5%.

With `Clc1ccc2c(NCCCCNc3nc(N4CCOCC4)nc4ccccc34)ccnc2c1`, the growth is -84.5% (active).

For `COc1ccccc1Nc1nc(-c2cc3cccc(C(F)(F)F)c3oc2=O)cs1`, the growth is -32.9% (active).

Consider `CCc1c(Nc2ccccc2C)nc(N)[nH]c1=O`, for which the growth is 103%.

As for `O=c1oc2c(C(F)(F)F)cccc2cc1-c1csc(Nc2ccc(OCCF)cc2)n1`, the growth is -28.6% (active).

In the case of `COc1ccc(CN2c3ccccc3Sc3ccccc32)c(C(F)(F)F)c1`, the growth is -12.4% (active).

On to `COc1cc2c(cc1O)CC[C@@H]1[C@@H]2CC[C@]2(C)[C@@H](OCCN(C)C)CC[C@@H]12`, for which the growth is 4.14% (active).

Consider `CCNc1ncnc2c1cnn2C1CCCO1` (stereo not drawn), for which the growth is 105%.

Regarding `NC(=NCCCC1(c2ccccc2)CCCC1)Nc1ccc(Cl)cc1`, the growth is 51.3%.

For `CCOc1ccc(-n2nc(C(=O)Nc3cc(OC)c(OC)c(OC)c3)nc2-c2cc(OC)c(OC)c(OC)c2)cc1`, the growth was 87.8%.

With `COc1ccc(CN2c3ccccc3Sc3ccccc32)cc1O`, the growth was -11% (active).

As to `NCCNc1nc(Nc2ccc(-c3nc4ccccc4[nH]3)cc2)c2cn[nH]c2n1`, the growth is -9.77% (active).

On to `COc1cccc2c1C(=O)c1c(O)c3c(c(O)c1C2=O)C[C@](O)(C(=O)CO)C[C@H]3O[C@@H]1C[C@@H](NC(=O)CCCCCN(C)C2(c3ccc(F)cc3)CC3CCC2C3)[C@H](O)[C@@H](C)O1` (stereo partly drawn), for which the growth is -82.9% (active).

In the case of `CC(O)CN(CC(C)O)c1ccc2c(c1)Cc1cc([N+](=O)[O-])ccc1-2` (stereo not drawn), the growth was 92.4%.

The next experiment deals with UACC-257 melanoma. Described as above. Particulars: 10 µM unless noted.
`O=C(CCCCC(=O)N/N=C\c1ccccc1O)N/N=C\c1ccccc1O`: the growth was 26%.

Take `COc1cc(-c2nc(C(=O)NCC(=O)NO)nn2-c2ccc(Cl)cc2)cc(OC)c1OC`: the growth was 86.8%.

`O=c1ccccc(-c2ccc(Br)cc2)c1O`: the growth is 1.13% (active).

With `Cc1cc2nc(NC(=O)CN3CCN(CCN4C(=O)c5cccc6cccc(c56)C4=O)CC3)sc2cc1C`, the growth is 99.2%.

In the case of `COc1cc(C(=O)/C=C/c2cccnc2Nc2ccc(Cl)cc2)cc(OC)c1OC`, the growth was -63.5% (active).

`COc1ccc(-c2nnc(SCC(=O)c3ccc(Cl)cc3)o2)cc1`: the growth was 107%.

For the compound `COc1cc(/C=C/C(=O)Nc2cccnc2Nc2ccc(F)cc2)cc(OC)c1OC`, the growth was 62.9%.

As for `O=C1/C(=C/c2ccccc2O)N=C2SCCCN12`, the growth was 103%.

Consider `CC(C)(CCCN=C(N)Nc1ccc(Cl)cc1)c1ccc(F)cc1`, for which the growth is 86.6%.

`CCCCC[C@H]1C/C=C2/C(=O)C=C[C@@H]2C/C=C\CCCC(=O)O1`: the growth is -49.4% (active).

`COc1ccc2c(c1)C(=O)/C(=C/c1ccccn1)CC2`: the growth was 81%.

As to `C=C1C(=O)O[C@H]2[C@H]1CC/C(COC(=O)NCCc1ccc(OC)c(OC)c1)=C\CC[C@@]1(C)O[C@@H]21`, the growth was 62.9%.

In the case of `COc1cc(-c2nn(-c3ccc(Br)cc3)cc2C(=O)O)ccc1O`, the growth was 107%.

Consider `CCCCCC(=O)Oc1ccc(/C(=C(\C)c2ccc(OC)cc2)c2ccc(OCCN3CCCCC3)cc2)cc1`, for which the growth was 8.72% (active).

For the compound `COC(=O)[C@@H]1CCCN1C(=O)[C@@H]1CCCN1C(=O)[C@H](Cc1ccccc1)NC(=S)Nc1cc(C(F)(F)F)cc(C(F)(F)F)c1`, the growth was 11.8%.

With `CCOc1ccc(C(C)=O)cc1NC(=O)c1cccc(-c2nnn(CC)n2)c1`, the growth was 57.1%.

Consider `O=[N+]([O-])c1ccccc1/C=N\NC(=S)N/N=C/c1ccccc1[N+](=O)[O-]`, for which the growth is 83.2%.

For `O=[N+]([O-])c1ccc2c(c1)Cc1cc(F)ccc1-2`, the growth was 87.1%.

On to `CC(=O)OC[C@H]1O[C@H](OC(C)=O)[C@H](NC(=O)/C=C/CCl)[C@@H](OC(C)=O)[C@@H]1OC(C)=O`, for which the growth was 64%.

`CCC#CC[C@H](O)C/C=C1/C(=O)C=C[C@@H]1C/C=C\CCCC(=O)OC`: the growth was -6.54% (active).

As for `CC/C=C\C[C@H](O)C/C=C1/C(=O)C=C[C@@]1(C)C/C=C\CCCC(=O)OC`, the growth is 87.1%.

`CC[N+](CC)=c1sc2c(s1)C(c1ccc(Cl)cc1)Oc1ccc(Cl)cc1-2` (stereo not drawn): the growth is -7.21% (active).

Take `COc1cccc(-c2nc(SCC(=O)Nc3ccc(C(=O)/C=C/c4ccc(OC)c(OC)c4)cc3)[nH]c(=O)c2C#N)c1`: the growth is 97.4%.

For the compound `COc1ccc(CN2c3ccccc3Oc3ccccc32)cc1O`, the growth was 39.1%.

Take `C=C1C(=O)O[C@H]2[C@H]1CC/C(C=Nc1ccc(C(F)(F)F)cc1N)=C\CC[C@@]1(C)O[C@@H]21`: the growth was 13%.

Regarding `COc1ccc2c(c1)C(=O)/C(=C/c1cccnc1)CC2`, the growth is 108%.

Take `Clc1ccc2c(NCCCCNc3nc(N4CCOCC4)nc4ccccc34)ccnc2c1`: the growth was 84.9%.

Consider `COc1ccccc1Nc1nc(-c2cc3cccc(C(F)(F)F)c3oc2=O)cs1`, for which the growth is 57.1%.

Take `CCc1c(Nc2ccccc2C)nc(N)[nH]c1=O`: the growth was 115%.

In the case of `O=c1oc2c(C(F)(F)F)cccc2cc1-c1csc(Nc2ccc(OCCF)cc2)n1`, the growth is 55.2%.

In the case of `COc1ccc(CN2c3ccccc3Sc3ccccc32)c(C(F)(F)F)c1`, the growth is 53.9%.

For `COc1cc2c(cc1O)CC[C@@H]1[C@@H]2CC[C@]2(C)[C@@H](OCCN(C)C)CC[C@@H]12`, the growth was -18.2% (active).

Turning to `CCNc1ncnc2c1cnn2C1CCCO1` (stereo not drawn), the growth is 99.6%.

Take `NC(=NCCCC1(c2ccccc2)CCCC1)Nc1ccc(Cl)cc1`: the growth was 26.4%.

In the case of `CCOc1ccc(-n2nc(C(=O)Nc3cc(OC)c(OC)c(OC)c3)nc2-c2cc(OC)c(OC)c(OC)c2)cc1`, the growth was 93.1%.

Turning to `COc1ccc(CN2c3ccccc3Sc3ccccc32)cc1O`, the growth is 52.5%.

With `NCCNc1nc(Nc2ccc(-c3nc4ccccc4[nH]3)cc2)c2cn[nH]c2n1`, the growth was 104%.

Regarding `COc1cccc2c1C(=O)c1c(O)c3c(c(O)c1C2=O)C[C@](O)(C(=O)CO)C[C@H]3O[C@@H]1C[C@@H](NC(=O)CCCCCN(C)C2(c3ccc(F)cc3)CC3CCC2C3)[C@H](O)[C@@H](C)O1` (stereo partly drawn), the growth is 96.4%.

In the case of `CC(O)CN(CC(C)O)c1ccc2c(c1)Cc1cc([N+](=O)[O-])ccc1-2` (stereo not drawn), the growth is 125%.
